# Source: PubChem BioAssay (NCATS)
# Where “and” joins values, the source holds several entries; their conditions need not be identical. Identical values can stand only once. Results filed as inconclusive are left out. A call without a number means that no potency is given here. The source holds several records for some structures; these can differ, active in one and inactive in another. Calls of active or inactive are those of the source. Unless noted, the call rests on the fitted dose curve; in most records, active means well fitted curve in the direction sought with a large enough effect; inconclusive means small, poorly fitted or top-dose-only effect, or another doubt; inactive means no such curve, though single readings can be large; an effect the other way counts as inactive or inconclusive.
# Legend:
# [1] = biological target: Cytochrome P450 2C9 (Homo sapiens) (UniProt P11712); experiment: qHTS Assay for Inhibitors and Substrates of Cytochrome P450 2C9 (AID 883); further: nearly all actives have a fitted effect of over 60% in size; further: potency means the concentration at half of the fitted maximal effect
# Summary of the method: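 Human CYP2C9 (10nM) hydroxylated Luciferin-H (100uM, at its KM) to luciferin in 25mM KPO4. Compound was preincubated 10 min at 37C, then NADPH regeneration started a 60 min reaction at 37C. Luminescence was read after detection reagent, normalized to 57uM sulphaphenazole.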
# [2] = biological target: Cytochrome P450 3A4 (Homo sapiens) (UniProt P08684); experiment: qHTS Assay for Activators of Cytochrome P450 3A4 (AID 885); further: nearly all actives have a fitted effect of over 65% in size
# Summary of the method: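 Human CYP3A4 dealkylates Luciferin-PPXE to luciferin, which luciferase detection converts to light. Substrate was at its KM (25uM), buffer 200mM KPO4, reaction 60 min at RT.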
# [3] = biological target: Cytochrome P450 2C19 (Homo sapiens) (UniProt P33261); experiment: qHTS Assay for Inhibitors and Substrates of Cytochrome P450 2C19 (AID 899); further: potency means the concentration at half of the fitted maximal effect; nearly all actives have a fitted effect of over 60% in size
# Summary of the method: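 Human CYP2C19 (5nM) with Luciferin-H EGE at 10uM (its KM) in 50mM KPO4 was preincubated with compound for 10 min at 37C. NADPH regeneration started a 60 min 37C reaction. Luciferin was read by luminescence, normalized to 57uM ketoconazole.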
# [4] = biological target: Guanine nucleotide-binding protein G(i) subunit alpha-1 (Homo sapiens) (UniProt P63096); experiment: qHTS Assay for Inhibitors of RGS12 GoLoco Motif Activity (Green Fluorophore) (AID 879);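 further: negative values mean loss of peptide binding seen as reduced polarization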
# Summary of the method: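 A drop in FITC polarization marked displacement of the FITC-tagged RGS12 GoLoco peptide (10 nM) from Gαi1 (50 nM). Compounds were incubated 10 min at room temperature in Tris pH 7.5 buffer containing 150 mM NaCl, 0.1 mM GDP and 0.05% NP40; unlabeled peptide titration served as control.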
# [5] = biological target: Pyruvate kinase (Leishmania mexicana) (UniProt Q27686); experiment: qHTS Validation Assay for Inhibitors of Leishmania Mexicana Pyruvate Kinase (AID 945)
# Summary of the method: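 Pyruvate kinase activity of E451W LmPYK (0.2 nM) was followed as ATP output after 1 h at room temperature with 0.5 mM PEP and 0.1 mM ADP, detected by PKLight luminescence.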
# [6] = Confirmation and Secondary Assay for Modulators of Hemoglobin Beta Chain Splicing at IVS2 654 locus (AID 910);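 further: per-well total GFP intensity by laser scanning cytometry after 2-day treatment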
# Summary of the method: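 HeLa cells stably carrying EGFP interrupted by mutant beta-globin IVS2-654 intron (CMV-driven) were treated with compound for 2 days at 37C; corrected splicing was scored as total peak GFP intensity per well (488 nm excitation, 500-520 nm emission).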
# [7] = qHTS Assay for Identification of Small Molecule Agonists for Thrombopoietin (TPO) Signaling Pathway (AID 917)
# Summary of the method: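 First, Ba/F3 cells with human TPO receptor were held overnight without IL-3. Next, compounds and TPO (26 pM final) were added. After 24 hrs at 37 C, luciferase detection reagent was added and luminescence measured following 10 min at room temperature.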
# [8] = Confirmation and Secondary Assay for Modulators of Hemoglobin Beta Chain Splicing at IVS2 705 locus (AID 930);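 further: HeLa cells stably expressing the EGFP-705 splicing reporter; GFP fluorescence per well restored by corrected splicing of the IVS2-705 intron in EGFP; series mostly up to about 46 µM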
# Summary of the method: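 Assay measures total GFP intensity per well in HeLa EGFP-705 cells after 2 days with compound; mis-splicing normally truncates EGFP, so fluorescence indicates corrected splicing.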
# [9] = biological target: Cytochrome P450 3A4 (Homo sapiens) (UniProt P08684); experiment: qHTS Assay for Inhibitors and Substrates of Cytochrome P450 3A4 (AID 884); further: nearly all actives have a fitted effect of over 50% in size; further: potency means the concentration at half of the fitted maximal effect
# Summary of the method: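 Luminescent readout of luciferin produced by CYP3A4 (20 nM) dealkylation of Luciferin-PPXE, 25 uM (its KM). NADPH-driven reaction ran 60 min at RT after 10 min compound preincubation; data scaled to 57 uM ketoconazole as 100% inhibition.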
# [10] = qHTS Assay for Identification of Small Molecule Agonists for Hypoxia Response Element Signaling Pathway (AID 914; active means well fitted activation curve with a large enough effect in the signal ratio, with a control signal flat, not every such curve was filed as active; the % refers to the signal ratio); settings: ME-180 (cervical carcinoma) HRE-bla reporter, beta-lactamase ratio, CoCl2, 17 h; stronger effect = higher value
# Summary of the method: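 Compounds in a titration series were added to ME-180 reporter cells alongside an EC50 level of CoCl2. After 17 hours, beta-lactamase activity was read as the 460nm/530nm emission ratio of CCF4, giving AC50 values.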
# [11] = biological target: Muscarinic acetylcholine receptor M1 (Rattus norvegicus) (UniProt P08482); experiment: qHTS Assay for Antagonists of Acetylcholine Muscarinic M1 Receptor: Kinetic Measurement of Intracellular Calcium Response (AID 943);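 further: Fluo-4 calcium signal as peak divided by basal fluorescence over 4 min; series mostly up to about 35 µM; nearly all actives have a fitted effect of over 75% in size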
# Summary of the method: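 Quantitative HTS in CHO-M1 (rat receptor) cells: 10 min compound exposure ahead of 100 nM carbachol, Fluo-4 fluorescence followed 4 min, value expressed as peak-to-basal ratio.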
# [12] = biological target: Cytochrome P450 2D6 (Homo sapiens) (UniProt P10635); experiment: qHTS Assay for Inhibitors and Substrates of Cytochrome P450 2D6 (AID 891); further: nearly all actives have a fitted effect of over 60% in size; further: potency means the concentration at half of the fitted maximal effect
# Summary of the method: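 Luminescent read-out of luciferin formed by 5 nM human CYP2D6 demethylating 30 uM Luciferin-ME EGE (Km level) over 60 min at room temperature after NADPH regeneration addition. Data normalized to full inhibition by 1.43 uM quinidine.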
# [13] = qHTS Assay for Identification of Small Molecule Antagonists for Thrombopoietin (TPO) Signaling Pathway (AID 918); settings: TPO-dependent cell signaling reporter, antagonist mode; further: potency means the concentration at half of the fitted maximal effect; nearly all actives have a fitted effect of over 60% in size
# Summary of the method: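 Antagonist mode at EC50 TPO (26 pM) in IL-3-free medium; murine Ba/F3 cells with human TPO receptor and GPIIb-promoter luciferase, 24 hrs at 37 C before luminescent detection.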
# [14] = qHTS Assay for Identification of Small Molecule Antagonists for NFkB Signaling Pathway (AID 895; active means well fitted inhibition curve with a large enough effect in the signal ratio, with a control signal flat, not every such curve was filed as active; the % refers to the signal ratio; further: potency means the concentration at half of the fitted maximal effect)
# Summary of the method: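 NFkB-bla ME-180 cervical carcinoma cells with beta-lactamase reporter under NFkB response element; compounds added, then TNF alpha at 10 pM final (EC50), 5 h at 37 C. LiveBLAzer substrate 2 h, room temperature; emission 460/530 nm at 405 nm excitation.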
# Sequence of Guanine nucleotide-binding protein G(i) subunit alpha-1 (Homo sapiens) (P63096 whole entry, looked up): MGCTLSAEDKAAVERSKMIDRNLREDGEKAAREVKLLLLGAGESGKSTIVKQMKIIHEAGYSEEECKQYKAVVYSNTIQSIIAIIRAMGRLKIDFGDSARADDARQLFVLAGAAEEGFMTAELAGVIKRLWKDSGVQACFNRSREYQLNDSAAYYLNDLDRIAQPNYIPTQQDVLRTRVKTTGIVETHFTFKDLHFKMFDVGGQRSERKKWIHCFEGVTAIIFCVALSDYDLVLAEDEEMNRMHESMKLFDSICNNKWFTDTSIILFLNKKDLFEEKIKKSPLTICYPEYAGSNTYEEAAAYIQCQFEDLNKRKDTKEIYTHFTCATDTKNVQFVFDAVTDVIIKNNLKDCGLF
# Sequence of Cytochrome P450 2C19 (Homo sapiens) (P33261 whole entry, looked up): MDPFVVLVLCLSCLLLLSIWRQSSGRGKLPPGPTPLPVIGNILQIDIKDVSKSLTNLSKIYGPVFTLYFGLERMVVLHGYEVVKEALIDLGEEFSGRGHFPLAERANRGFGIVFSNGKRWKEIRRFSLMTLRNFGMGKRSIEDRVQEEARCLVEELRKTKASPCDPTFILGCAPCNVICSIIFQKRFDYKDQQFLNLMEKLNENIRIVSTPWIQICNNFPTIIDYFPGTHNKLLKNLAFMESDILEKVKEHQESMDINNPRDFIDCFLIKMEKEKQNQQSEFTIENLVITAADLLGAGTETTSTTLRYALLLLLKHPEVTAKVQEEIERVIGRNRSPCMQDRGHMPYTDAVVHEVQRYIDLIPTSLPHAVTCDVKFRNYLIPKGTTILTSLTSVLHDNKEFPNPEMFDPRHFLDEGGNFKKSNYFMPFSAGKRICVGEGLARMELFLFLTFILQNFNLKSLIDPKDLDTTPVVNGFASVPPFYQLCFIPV
# Sequence of Cytochrome P450 3A4 (Homo sapiens) (P08684 whole entry, looked up): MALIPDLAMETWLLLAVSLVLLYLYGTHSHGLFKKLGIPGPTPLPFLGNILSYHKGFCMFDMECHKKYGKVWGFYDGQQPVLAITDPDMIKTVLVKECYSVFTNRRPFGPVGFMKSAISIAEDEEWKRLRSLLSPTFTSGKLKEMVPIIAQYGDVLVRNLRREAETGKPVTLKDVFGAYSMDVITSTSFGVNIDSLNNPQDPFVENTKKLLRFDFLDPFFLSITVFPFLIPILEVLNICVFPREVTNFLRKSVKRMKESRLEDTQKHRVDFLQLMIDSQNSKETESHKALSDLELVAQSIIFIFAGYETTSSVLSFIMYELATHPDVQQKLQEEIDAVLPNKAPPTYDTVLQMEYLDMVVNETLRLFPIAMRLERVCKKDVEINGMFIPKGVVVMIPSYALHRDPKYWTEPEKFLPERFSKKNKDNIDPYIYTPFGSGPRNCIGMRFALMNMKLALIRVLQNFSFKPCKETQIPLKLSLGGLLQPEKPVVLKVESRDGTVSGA
# Sequence of Pyruvate kinase (Leishmania mexicana) (Q27686 2-499 E452W): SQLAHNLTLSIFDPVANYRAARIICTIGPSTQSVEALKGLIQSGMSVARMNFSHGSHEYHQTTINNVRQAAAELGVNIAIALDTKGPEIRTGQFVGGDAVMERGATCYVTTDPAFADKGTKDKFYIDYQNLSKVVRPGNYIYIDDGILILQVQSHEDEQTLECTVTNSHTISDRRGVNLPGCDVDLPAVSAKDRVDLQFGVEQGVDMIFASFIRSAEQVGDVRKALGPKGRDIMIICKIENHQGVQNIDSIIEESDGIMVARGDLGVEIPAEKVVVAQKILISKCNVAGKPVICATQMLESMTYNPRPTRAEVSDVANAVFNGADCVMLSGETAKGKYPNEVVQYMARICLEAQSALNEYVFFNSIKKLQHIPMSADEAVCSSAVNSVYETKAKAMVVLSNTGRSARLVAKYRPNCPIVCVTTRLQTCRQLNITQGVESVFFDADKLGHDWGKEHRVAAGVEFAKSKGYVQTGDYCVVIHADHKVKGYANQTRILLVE
# Sequence of Cytochrome P450 2D6 (Homo sapiens) (P10635 whole entry, looked up): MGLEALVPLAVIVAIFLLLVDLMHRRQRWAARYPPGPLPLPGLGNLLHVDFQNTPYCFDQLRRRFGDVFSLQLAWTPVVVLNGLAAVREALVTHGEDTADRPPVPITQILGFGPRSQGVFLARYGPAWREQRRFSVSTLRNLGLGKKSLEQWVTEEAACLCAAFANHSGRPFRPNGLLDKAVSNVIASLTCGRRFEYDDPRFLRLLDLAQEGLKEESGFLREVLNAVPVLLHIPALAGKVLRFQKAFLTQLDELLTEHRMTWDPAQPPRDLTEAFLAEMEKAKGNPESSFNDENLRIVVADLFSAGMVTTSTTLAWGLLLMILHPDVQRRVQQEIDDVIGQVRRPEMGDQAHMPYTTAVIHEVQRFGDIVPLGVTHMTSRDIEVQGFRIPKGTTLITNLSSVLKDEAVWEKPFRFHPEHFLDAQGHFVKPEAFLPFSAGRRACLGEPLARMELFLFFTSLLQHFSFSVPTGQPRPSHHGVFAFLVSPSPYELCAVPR
# Sequence of Cytochrome P450 2C9 (Homo sapiens) (P11712 whole entry, looked up): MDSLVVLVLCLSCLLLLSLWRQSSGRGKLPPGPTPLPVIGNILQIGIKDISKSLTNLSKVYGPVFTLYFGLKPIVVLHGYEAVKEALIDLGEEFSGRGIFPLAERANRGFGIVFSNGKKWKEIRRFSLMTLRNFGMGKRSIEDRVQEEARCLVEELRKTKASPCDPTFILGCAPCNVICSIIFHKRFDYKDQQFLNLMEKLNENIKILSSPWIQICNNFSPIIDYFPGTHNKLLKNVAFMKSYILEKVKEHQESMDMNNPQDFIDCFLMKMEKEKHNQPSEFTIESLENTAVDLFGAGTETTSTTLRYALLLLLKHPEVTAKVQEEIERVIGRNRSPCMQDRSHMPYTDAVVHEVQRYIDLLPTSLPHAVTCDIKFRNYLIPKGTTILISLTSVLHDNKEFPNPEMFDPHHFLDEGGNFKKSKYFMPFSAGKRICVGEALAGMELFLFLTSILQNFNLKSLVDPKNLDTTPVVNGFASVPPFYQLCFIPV
# Sequence of Muscarinic acetylcholine receptor M1 (Rattus norvegicus) (P08482 whole entry, looked up): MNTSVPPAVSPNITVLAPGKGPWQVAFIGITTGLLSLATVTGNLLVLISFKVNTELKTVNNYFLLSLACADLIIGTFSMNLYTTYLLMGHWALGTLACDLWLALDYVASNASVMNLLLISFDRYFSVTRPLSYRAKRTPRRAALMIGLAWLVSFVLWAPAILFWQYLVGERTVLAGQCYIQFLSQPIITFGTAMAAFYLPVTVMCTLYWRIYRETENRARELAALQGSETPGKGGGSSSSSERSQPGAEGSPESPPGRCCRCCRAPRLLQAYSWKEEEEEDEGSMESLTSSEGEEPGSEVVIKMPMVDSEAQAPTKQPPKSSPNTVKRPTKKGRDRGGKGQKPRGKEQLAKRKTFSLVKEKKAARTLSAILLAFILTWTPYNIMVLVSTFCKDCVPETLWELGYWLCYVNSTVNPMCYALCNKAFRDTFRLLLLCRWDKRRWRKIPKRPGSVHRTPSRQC
smiles,measurement,setting,value
CS(=O)c1ccc(-c2nc(-c3ccc(F)cc3)c(-c3ccncc3)[nH]2)cc1 (stereo unspecified),Potency,[1],2000 nM (active)
same,outcome,[2],inactive
same,Potency,[3],39.8 nM (active)
COc1ccc(Cc2nccc3cc(OC)c(OC)cc23)cc1OC,outcome,[4],inactive
same,Potency,[5],inactive
O=C(O)CCc1nc(-c2ccccc2)c(-c2ccccc2)o1,outcome,[4],inactive
same,outcome,[6],inactive
same,Potency,[7],inactive
same,outcome,[8],inactive
same,Potency,[5],inactive
c1ccc2c(Cc3c[nH]c4ccccc34)c[nH]c2c1,outcome,[2],inactive
same,outcome,[6],inactive
same,outcome,[8],inactive
O=C1C(Cl)=C(NCCN2CCOCC2)C(=O)c2ncccc21,Potency,[9],2.51 µM (active)
same,outcome,[2],inactive
COc1ccc(C2Sc3ccccc3N(CCN(C)C)C(=O)C2OC(C)=O)cc1 (stereo unspecified),outcome,[6],inactive
same,outcome,[8],inactive
c1cc(-c2sc(-c3ccncc3)c(-c3ccncc3)c2-c2ccncc2)ccn1,Potency,[1],2000 nM (active)
same,Potency,[9],0.316 µM (active)
same,"activity change, positive = activation",[2],-102% [at 11.4 µM] (inactive)
same,Potency,[3],1580 nM (active)
same,activation,[10],-25.7% (inactive)
C[N+](C)(C)CC(=O)O,outcome,[4],inactive
same,Potency,[7],inactive
same,outcome,[11],inactive
same,Potency,[5],inactive
COc1cc(O)c2c(c1)C(=O)c1cc(C)cc(O)c1C2=O,Potency,[9],inactive
same,outcome,[6],inactive
same,outcome,[8],inactive
CCCCCCCCCCCC1=C(O)C(=O)C=C(O)C1=O,Potency,[1],25100 nM (active)
same,Potency,[9],inactive
same,Potency,[12],inactive and 2 µM (active)
same,outcome,[6],inactive
same,outcome,[8],inactive
COc1ccc(-c2coc3cc(O)ccc3c2=O)cc1,Potency,[1],inactive
same,Potency,[9],inactive
same,outcome,[2],inactive
same,outcome,[6],inactive
same,outcome,[8],inactive
O=c1cc(-c2ccccc2)oc2cc(O)cc(O)c12,Potency,[9],7.94 µM (active) and inactive and 2.51 µM (active)
same,outcome,[2],inactive
same,Potency,[3],794 nM (active)
same,outcome,[6],inactive
same,outcome,[8],inactive
COc1ccc(-c2coc3cc(O)cc(O)c3c2=O)cc1,Potency,[1],inactive
same,Potency,[9],20 µM (active)
same,outcome,[2],inactive
same,Potency,[12],31600 nM (active)
same,Potency,[3],7940 nM (active)
same,outcome,[6],inactive
same,outcome,[8],inactive
CC(=O)N[C@@H](CS)C(=O)O,outcome,[4],inactive
same,Potency,[9],inactive
same,outcome,[11],inactive
same,Potency,[5],inactive
CCN(CC)CCNC(=O)c1ccc(N)cc1,outcome,[4],inactive
same,outcome,[6],inactive
same,Potency,[7],inactive
same,outcome,[8],inactive
same,Potency,[5],inactive
C[C@]12CCC3c4ccc(O)cc4CCC3C1CCC2=O (stereo partly specified),outcome,[6],inactive
same,outcome,[8],inactive
O=C1C[C@@H](c2ccc(O)cc2)Oc2cc(O)cc(O)c21,Potency,[12],inactive
Cc1cccc(C)c1OCC(C)N (stereo unspecified),outcome,[6],inactive
same,outcome,[8],inactive
CC(C)(C)c1ccc(C(O)CCCN2CCC(C(O)(c3ccccc3)c3ccccc3)CC2)cc1 (stereo unspecified),outcome,[4],inactive
same,activation,[10],3.01% (inactive)
same,Potency,[13],2510 nM (active)
same,Potency,[5],inactive
CC(C)NCC(O)COc1cccc2[nH]ccc12 (stereo unspecified),outcome,[4],inactive
same,outcome,[6],inactive
same,Potency,[7],inactive
same,outcome,[8],inactive
same,Potency,[5],inactive
CC1(C)CCC2=C(O1)c1ccccc1C(=O)C2=O,outcome,[4],inactive
same,Potency,[14],8910 nM (active)
same,Potency,[13],1580 nM (active)
same,Potency,[5],inactive
NC(N)=Nc1nc(CSCC/C(N)=N/S(N)(=O)=O)cs1,outcome,[4],inactive
same,Potency,[7],inactive
same,Potency,[5],inactive
